Hits are enriched below; roughly 0.47% of the tested compounds scored in any of these assays.
UDG counterscr: Primary qHTS assay for inhibitors of Activation Induced Cytidine Deaminase (AID): UDG Counterscreen signal. Uracil-DNA glycosylase. FRET deamination/UDG coupled assay, UDG read, 4 h. Potency, µM (series often up to 115 µM), for the others: at the top dose activity change, negative = inhibition, actives largely listed as inhibitors. 0.14% of 91,000 active; note: nearly all actives have a fitted effect of over 65% in size
AID inhibitor: Primary qHTS assay for inhibitors of Activation Induced Cytidine Deaminase (AID): AID signal. Potency, µM (highest dose often 115 µM), usual class: inhibitors. AID 1347428, 2020. 0.32% of 91,000 active. AID deamination FRET fluorescence, UDG-coupled, 4 h. Single-stranded DNA cytosine deaminase (Homo sapiens), Q9GZX7; note: nearly all actives have a fitted effect of over 25% in size
Target sequence (Q9GZX7 whole entry, looked up): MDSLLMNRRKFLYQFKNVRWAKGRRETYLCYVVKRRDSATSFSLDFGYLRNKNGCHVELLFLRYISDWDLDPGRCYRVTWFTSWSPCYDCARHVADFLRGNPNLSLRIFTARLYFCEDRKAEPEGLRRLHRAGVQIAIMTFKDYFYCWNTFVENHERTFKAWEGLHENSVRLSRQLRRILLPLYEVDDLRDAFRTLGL
Numbers without * were called inactive; i = inactive; ? = inconclusive; [ ] = remark or other dose. Calls come from the whole dose curve; as a rule, active = well fitted curve in the direction sought with a large enough effect; inconclusive = small, poorly fitted or top-dose-only effect, or another doubt; inactive = no such curve, though single readings can be large; an effect the other way counts as inactive or inconclusive. % is set by controls: 0 for no effect and ±100 for the full control effect; potency is the fitted concentration of half-maximal effect.

SMILES	UDG counterscr	AID inhibitor
O=C(CCc1ncc(-c2c(F)cccc2F)o1)N1CCN(S(=O)(=O)c2cccc(Cl)c2)CC1	-7%	?
Cc1cc(C)c2c(-n3cccc3)c(C(=O)NCC(C)c3ccccc3)sc2n1 (stereo unspecified)	-10%	?
Cc1ccc(C)c(C(=O)CSc2cccc3cccnc23)c1	-9%	35µM*
O=C(CSc1cccc2cccnc12)NNC(=O)C(c1ccccc1)c1ccccc1	-12%	i
Cc1nc(-c2cccc(S(=O)(=O)N3CCC(C(=O)NCc4ccccc4Cl)CC3)c2)no1	?	i
CCC1=Nc2cc(C(=O)NCc3ccccc3Cl)ccc2Sc2ccc(C)cc21	-6%	i
CCOC(=O)CSc1nc(-c2ccc(OCC)cc2)cc(C(F)(F)F)c1C#N	1%	i
CCOc1ccc(-n2c(Cc3ccccc3)nnc2SCc2nc(-c3ccccc3OC)no2)cc1	-19%	?
COc1cccc(CNC(=O)c2oc3c(c2C)-c2nn(Cc4cccc(Cl)c4)cc2CC3)c1	-18%[57.5 µM]	?
Cc1nc2cccnc2n1C1CCN(S(=O)(=O)c2ccc(Cl)cc2)CC1	?	i
CN(Cc1ccccc1)c1oc(/C=C/c2ccc(F)cc2)nc1C#N	-15%	i
FC(F)(F)c1cccc(-n2nnnc2C2(N3CCOCC3)CCCC2)c1	89µM*	i
CCCCSCCCNC(=O)C1CCN(Cc2nc(-c3cccc(Br)c3)oc2C)CC1	?	i
COc1ccc(OC)c(NC(=O)N2CC3CCCN3c3ccccc32)c1 (stereo unspecified)	?	20µM*
N#Cc1c(N2CCN(C(=O)C(=O)NCCc3ccccc3)CC2)nc(-c2ccco2)c2c1CCCC2	-4%	i
Cc1ccc(C(=O)/C=C/c2cccc(C#N)c2)o1	-6%	i
CC(=O)N1CCc2c(sc3nc(SCC(C)C)n(-c4ccc(F)c(Cl)c4)c(=O)c23)C1	0%	i
CCC1=Nc2cc(C(=O)N3CCC(C)CC3)ccc2Sc2ccc(C)cc21	-13%	32µM*
COc1ccc(C(=O)N(Cc2ccco2)Cc2ccc(C)o2)cc1	13%[57.5 µM]	i
C(=C\c1ccccc1)/CN(C/C=C/c1ccccc1)CCN1CCOCC1	-12%	i
CCn1cc(C(=O)NCCc2ccccc2)c(=O)c2cc(S(=O)(=O)N3CCc4ccccc4C3)ccc21	-14%	?
O=C1CCC/C(=N/NC(=O)c2cc(-c3ccc(Cl)cc3)nc3ccccc23)C1	-4%	i
CCOC(=O)c1cccc(NC(=O)c2oc3c(c2C)-c2nn(CC)cc2CC3)c1	?	40µM*
Cc1ccccc1-c1nc(C#N)c(NCCN(C)C)o1	-6%	i
COc1ccccc1C(=O)Nc1nc2nc(C)c(Cc3ccccc3)c(=O)n2[nH]1	-1%	35µM*
SMILES	UDG counterscr	AID inhibitor
Cc1nc2nc(N(Cc3ccccc3)C(=O)c3ccco3)[nH]n2c(=O)c1Cc1ccccc1Cl	0%	?
Cc1nc2cccc(C(=O)Oc3ccc(Cl)cc3)c2o1	-10%	i
CCc1cccc(NC(c2nnc(-c3ccccc3)o2)c2ccc(F)cc2Cl)c1 (stereo unspecified)	79µM*	?
CCC1CCCCN1S(=O)(=O)c1cc2c3c(c1)CC(=O)N3CCC2 (stereo unspecified)	89µM*	i
N#C/C(=C\c1ccc([N+](=O)[O-])o1)C(=O)NC1CCCCC1	12%	i
Cc1ccc(C(=O)/C=C/c2ccc(-c3ccccc3Cl)o2)cc1	-5%	i
COc1ccc(-n2c(=O)c3c4c(sc3n(Cc3ccc(C(C)(C)C)cc3)c2=O)CCC4)c(OC)c1	?	35µM*
CCCCSCCCNC(=O)C1CCN(Cc2nc(-c3ccc(CC)cc3)oc2C)CC1	89µM*	?
CCc1ccccc1N1CC(c2nc3ccccc3n2CCC2CCCCC2)CC1=O (stereo unspecified)	79µM*	?
Cc1nc2nc(NC(=O)c3ccc(C(C)(C)C)cc3)[nH]n2c(=O)c1Cl	5%	32µM*
Cc1ccc(-c2nnc(Nc3ccc(Cl)c(Cl)c3)c3ccccc23)cc1S(=O)(=O)N(C)C	-16%	i
O=S1(=O)CCN(Cc2ccccc2)c2c(F)nc(N3CCOCC3)c(F)c21	0%	i
Oc1cccc2c(N=Cc3ccc(F)c(F)c3)cccc12	-20%	i
Fc1ccccc1Cn1c(-c2ccccc2)nc2ccccc21	?	45µM*
CC(C)Cc1ccc(S(=O)(=O)N2CCC(c3ccncc3)CC2)cc1	-9%	35µM*
N#Cc1nc(-c2ccc(S(=O)(=O)N3CCCC3)cc2)oc1N1CCC(Cc2ccccc2)CC1	-3%	i
O=C(NCCCCCO)C1CCN(c2nc(Cl)nc3nc[nH]c23)CC1	89µM*	i
Cc1ccc(N2CC(c3nc4ccccc4n3CCC3CCCCC3)CC2=O)cc1 (stereo unspecified)	?	i
CCOc1ccc(S(=O)(=O)Nc2nc3ccccc3nc2Nc2ccc(OC)cc2)cc1	-1%	?

Bioassay records (PubChem BioAssay)
